{"source": "PubChem BioAssay AID463173", "about": "(ICCB-Longwood Screening Facility, Harvard Medical School, 2010)", "note": "Screen size: about 52,000 compounds; about 4,300 (8.3%) were called active. Rule as the data show it: active = survival mostly below about 52% (no sharp cut-off); inactive = mostly above about 56%. The full list was thinned out, with actives kept by preference.", "data": [{"system": "DeltatarO mutant", "assay": "S. aureus survival, RN4220 and DeltatarO strains – OD600, teichoic acid synthesis inhibitors, primary screen (AID 463173)", "details": "S. aureus RN4220 wild type/DeltatarO growth, OD600, 18 h, active compounds read low, screened at 18.75 µg/mL (by protocol)", "values": [{"compound": "Cc1nn(C)c(C)c1S(=O)(=O)N(CC(=O)Nc1ccc(F)cc1F)c1ccc(C(C)C)cc1", "survival": "94% (inactive)"}, {"compound": "CCCC(=O)Nc1nnc(SCc2cc(=O)c3ccc(C)cc3[nH]2)s1", "survival": "122% (inactive)"}, {"compound": "CCC(=O)NC1CC(=O)N(c2ccc3c(c2)OCCO3)C1", "note": "(stereo not given)", "survival": "82% (inactive)"}, {"compound": "COc1ccc(-n2nc(C(=O)Nc3ccc(Br)cc3C)c3c4ccccc4n(C)c3c2=O)cc1", "survival": "97% (inactive)"}, {"compound": "Cc1ccccc1CNC(=O)C(=O)NCC(c1ccco1)S(=O)(=O)c1cccs1", "note": "(stereo not given)", "survival": "70% (inactive)"}, {"compound": "Cc1ncc(CO)c2c1Oc1nc(-c3ccc(F)cc3)nc(SCC(=O)N3CCCCC3)c1C2", "survival": "52% (inactive)"}, {"compound": "Cc1ccc(S(=O)(=O)Nc2cc3c(C(=O)OCc4ccccc4)c(C)oc3c3ccccc23)c(C)c1", "survival": "56% (inactive)"}, {"compound": "CCc1ccc(C(=O)CC2(O)C(=O)N(CCc3ccccc3)c3ccc(Cl)cc32)cc1", "note": "(stereo not given)", "survival": "19% (active)"}, {"compound": "CCCN(C(=O)CCc1nc(-c2ccc(C)cc2)no1)c1ccc(OCC)cc1", "survival": "-4% (active)"}, {"compound": "O=C(COC(=O)c1cc(-c2cccs2)nc2ccccc12)c1ccccc1", "survival": "45% (inactive)"}, {"compound": "COc1ccc(S(=O)(=O)N/N=C(/C2CCCCC2)C(F)(F)F)cc1", "survival": "35% (active)"}, {"compound": "Cc1ccccc1NC(=O)CSc1nc2ccc(NC(=O)c3cccs3)cc2s1", "survival": "91% (inactive)"}, {"compound": "COc1ccc(C(=O)Nc2nnc(S(=O)(=O)N3CCCc4ccccc43)s2)cc1", "survival": "49% (inactive)"}, {"compound": "COc1ccc(/C=C\\c2onc(C)c2S(=O)(=O)N2CCC(C(=O)Nc3cccc(C)c3C)CC2)cc1", "survival": "68% (inactive)"}, {"compound": "O=C(NCCc1ccc(F)cc1)C(=O)NCC(c1ccco1)S(=O)(=O)c1cccs1", "note": "(stereo not given)", "survival": "66% (inactive)"}, {"compound": "COc1ccc(NC(=O)CCn2c(=O)c3cccn3c3cccnc32)c(OC)c1", "survival": "103% (inactive)"}, {"compound": "Cc1[nH]n2c(=O)cc(-c3ccccc3Cl)nc2c1-c1ccccc1", "survival": "-3% (active)"}, {"compound": "Cc1ccc2ncc(C(=O)Nc3cccc(C(F)(F)F)c3)c(=O)n2c1", "survival": "122% (inactive)"}, {"compound": "COC(=O)c1sc(NC(=O)/C=C/c2ccc(OC)c(OC)c2)c(C(=O)OC)c1C", "survival": "37% (active)"}, {"compound": "CCOc1cc2sc(N3CCC(C(=O)Nc4ccc(CC)cc4)CC3)nc2cc1Br", "survival": "86% (inactive)"}, {"compound": "O=c1[nH]cnc2scc(-c3ccsc3)c12", "survival": "104% (inactive)"}, {"compound": "CCOC(=O)c1c(C)oc2ncnc(N3CCN(c4ccccc4)CC3)c12", "survival": "89% (inactive)"}, {"compound": "NS(=O)(=O)c1ccc(CCNc2nc3c(-c4cccc(F)c4)nnn3c3ccc(Cl)cc23)cc1", "survival": "65% (inactive)"}, {"compound": "COc1ccc(NC(=O)CN2CCCN(Cc3ccc(Cl)cc3)S2(=O)=O)cc1Cl", "survival": "60% (inactive)"}, {"compound": "CCOC(=O)c1ccc(NC(=O)c2c(NCc3cccs3)sc3c2CCCCC3)cc1", "survival": "104% (inactive)"}, {"compound": "COc1ccc(CNC(=O)CCC(=O)N2CC3CCCN3c3ccccc32)cc1", "note": "(stereo not given)", "survival": "71% (inactive)"}, {"compound": "Cc1cccc(-c2noc(CN(C(=O)COc3ccc(Br)cc3C)C(C)C)n2)c1", "survival": "45% (active)"}, {"compound": "COc1ccc(NC(=O)CCS(=O)(=O)c2ccc3nc(C)sc3c2)cc1Cl", "survival": "44% (inactive)"}, {"compound": "CCOC(=O)c1ccccc1NS(=O)(=O)c1ccc(N2CCCCS2(=O)=O)cc1", "survival": "90% (inactive)"}, {"compound": "COc1ccc(-n2ccnc2SCC(=O)Nc2ccc3c(c2)OCO3)cc1", "survival": "105% (inactive)"}, {"compound": "Cc1cc(C)c(C#N)c(NC2CCCCC2)n1", "survival": "87% (inactive)"}, {"compound": "CCOc1ccc(CCNC(=O)c2ccc(CS(=O)Cc3cccc(Cl)c3)o2)cc1", "note": "(stereo not given)", "survival": "50% (inactive)"}, {"compound": "CCOC(=O)c1c(NC(=O)CSc2nc(-c3ccc(OC)cc3)cc(C(F)(F)F)n2)sc(C)c1C", "survival": "68% (inactive)"}, {"compound": "Cc1ccc2cc(CN(Cc3cccnc3)C(=O)c3cccnc3)c(=O)[nH]c2c1", "survival": "106% (inactive)"}, {"compound": "CCCCN1C(=O)c2[nH]nc(-c3ccccc3O)c2C1c1ccc(OCc2ccccc2)cc1", "note": "(stereo not given)", "survival": "43% (active)"}, {"compound": "COc1ccc(-n2c(-c3ccc(C)cc3)cc3c2CC(C)(C)CC3=O)c(OC)c1", "survival": "101% (inactive)"}, {"compound": "Cc1ccc(OCc2cc(=O)n3cc(C)sc3n2)c(C)c1", "survival": "59% (inactive)"}, {"compound": "CCn1c(=O)cc(OCC(=O)NCc2ccccc2OC)c2ccccc21", "survival": "60% (inactive)"}, {"compound": "Cc1cc(C(=O)Nc2ccc(C(C)C)cc2)c2c(C)nn(-c3ccccc3)c2n1", "survival": "73% (inactive)"}, {"compound": "O=C(NCc1ccccc1F)C(=O)NCC(c1cccs1)S(=O)(=O)c1cccs1", "note": "(stereo not given)", "survival": "83% (inactive)"}, {"compound": "CCN(c1ccc(OC)cc1)S(=O)(=O)c1nnc(NC(=O)c2ccccc2Cl)s1", "survival": "46% (active)"}, {"compound": "CCc1nc2nc(C)cc(Nc3cccc(C)c3C)n2n1", "survival": "82% (inactive)"}, {"compound": "CCOC(=O)Cn1c(=O)n(C2CCCCC2)c2nc(-c3ccc(OCC)cc3)nc(C(N)=O)c21", "survival": "86% (inactive)"}, {"compound": "COCCN1C(=O)c2oc3ccc(C)cc3c(=O)c2C12C(=O)N(C)c1ccccc12", "note": "(stereo not given)", "survival": "45% (active)"}, {"compound": "O=C(Nc1cccc(Cl)c1Cl)c1ccc2c(c1)N(Cc1cccc(Cl)c1)C(=O)c1ccccc1S2(=O)=O", "survival": "108% (inactive)"}, {"compound": "COc1ccc(CNC(=O)c2cc(-c3ccc(Cl)cc3)n[nH]2)cc1", "survival": "78% (inactive)"}, {"compound": "CC(C)c1ccc2occ(CC(=O)N(Cc3ccc(F)cc3)C3CCS(=O)(=O)C3)c2c1", "note": "(stereo not given)", "survival": "61% (inactive)"}, {"compound": "COc1ccc(Cc2nnc(C(=O)NCCCN3CCN(c4ccccc4F)CC3)o2)cc1OC", "survival": "78% (inactive)"}, {"compound": "COc1ccc(-n2nc3c(N4CCCC(C(=O)NCc5ccccc5C)C4)nnc(C)c3c2C)cc1", "note": "(stereo not given)", "survival": "90% (inactive)"}, {"compound": "COc1ccccc1C(=O)Nc1c(C(=O)N2CCN(c3ccc(F)cc3)CC2)oc2ccccc12", "survival": "0% (active)"}, {"compound": "COc1ccc(NC(=O)c2sc3nc(-c4cc5cccc(OC)c5oc4=O)[nH]c(=O)c3c2C)cc1", "survival": "46% (inactive)"}, {"compound": "CCCCNC(=O)C1CCCN(Cc2nc(-c3ccc(Cl)cc3)oc2C)C1", "note": "(stereo not given)", "survival": "77% (inactive)"}, {"compound": "Cc1ccc2c(c1)c1c3n2CCN(C(=O)c2cccc(C(F)(F)F)c2)C3CCC1", "note": "(stereo not given)", "survival": "14% (active)"}, {"compound": "CN(C)c1ccc(-c2nc3ccccn3c2Nc2ccc3c(c2)OCCO3)cc1", "survival": "81% (inactive)"}, {"compound": "Cc1ccc(C)c(Cn2c(-c3cccs3)nc3ccccc32)c1", "survival": "-3% (active)"}, {"compound": "COC(=O)c1cnc(N2CCN(c3ccccc3F)CC2)c2ccccc12", "survival": "86% (inactive)"}, {"compound": "O=C(Cn1c(-c2cccs2)cc2cc(F)ccc21)NCCCN1CCN(c2ccccc2F)CC1", "survival": "67% (inactive)"}, {"compound": "CCCOc1ccc(NC(=O)CC2C(=O)N(c3ccc(F)cc3)C(=O)N2CC(C)C)cc1", "note": "(stereo not given)", "survival": "64% (inactive)"}, {"compound": "CC(C)(C)C1CCc2nc(NC(=O)Cc3ccc(Cl)cc3)sc2C1", "note": "(stereo not given)", "survival": "18% (active)"}, {"compound": "COc1ccc(-c2cc(C(=O)NCc3ccccc3)c3c(-c4ccccc4)[nH]nc3n2)cc1", "survival": "93% (inactive)"}, {"compound": "Cc1c(Cl)cccc1-n1ncc(C(=O)N2CCN(c3ncccn3)CC2)c1C1CCN(C(=O)OC(C)(C)C)CC1", "survival": "102% (inactive)"}, {"compound": "CCOc1ccc(NC(=O)C2CC(=O)NC(=Nc3ccc(Cl)c(Cl)c3)S2)cc1", "note": "(stereo not given)", "survival": "72% (inactive)"}, {"compound": "O=C(COCc1cc(-c2cccs2)on1)NCc1cccc(Cl)c1", "survival": "117% (inactive)"}, {"compound": "CCOc1ccccc1C(=O)Nc1ccc2nc(N(CC)CC)cc(C)c2c1", "survival": "65% (active)"}, {"compound": "CCOc1ccc(CCNC(=O)CCCc2cc(-c3ccc(OCC)cc3)on2)cc1", "survival": "92% (inactive)"}, {"compound": "O=C(NCc1ccccc1)c1nc(S(=O)(=O)Cc2ccc(F)cc2)ncc1Cl", "survival": "-6% (active)"}, {"compound": "COc1cccc(CCNC(=O)c2c(O)nc3ccccn3c2=O)c1", "survival": "48% (active)"}, {"compound": "O=[N+]([O-])c1cc(-c2nc(-c3ccccc3)no2)ccc1NCc1ccco1", "survival": "64% (inactive)"}, {"compound": "O=C(Nc1sc2c(c1C(=O)NCC1CCCO1)CCC2)c1cc(=O)c2ccccc2o1", "note": "(stereo not given)", "survival": "66% (inactive)"}, {"compound": "CC1=C(C(=O)Nc2ccccc2C)C(c2ccccc2O)NC(=S)N1", "note": "(stereo not given)", "survival": "103% (inactive)"}, {"compound": "CCOc1ccc(S(=O)(=O)N2CCN(c3ccc(Cl)c(Cl)c3)CC2)c2ccccc12", "survival": "168% (inactive)"}, {"compound": "COc1ccc(CNC(=O)CCCn2ccc3cc(S(=O)(=O)N4CCCC4)ccc32)cc1", "survival": "101% (inactive)"}, {"compound": "COc1ccccc1C(=O)NC1(C(F)(F)F)NC(=O)N(CCc2ccccc2)C1=O", "note": "(stereo not given)", "survival": "73% (inactive)"}, {"compound": "CCCC(=O)NC(C)c1nc2ccccc2n1Cc1ccccc1", "note": "(stereo not given)", "survival": "101% (inactive)"}, {"compound": "CCn1cc(C(=O)N2CCN(c3cccc(Cl)c3)CC2)c2cc(OC)c(OC)cc2c1=O", "survival": "54% (inactive)"}, {"compound": "Cc1cccc(CCNC(=O)c2ccc(CSCc3cccc(Cl)c3)o2)c1", "survival": "70% (inactive)"}, {"compound": "Cc1ccc(CSc2nc(-c3cccs3)ccc2C#N)cc1", "survival": "25% (active)"}, {"compound": "COCCN(Cc1cc2cc3c(cc2nc1Cl)OCO3)C(=O)Nc1ccccc1OC", "survival": "92% (inactive)"}, {"compound": "COCCNC(=O)CCCn1c(SCc2ccccc2Cl)nc2c(sc3ccccc32)c1=O", "survival": "129% (inactive)"}, {"compound": "CCS(=O)(=O)c1c(Nc2cc(C)ccc2C)sc(C(=O)c2ccccc2)c1N", "survival": "90% (inactive)"}, {"compound": "Cn1c(C=Nc2ccc(Cl)cc2)nc2ccccc21", "survival": "83% (inactive)"}, {"compound": "CC(C)n1cc2c(c1-c1ccccc1Cl)c(=O)n(C)c(=O)n2C", "survival": "89% (inactive)"}, {"compound": "Cc1ccc(Cc2nc3ccccc3nc2SCC(=O)NCCc2ccccc2)cc1", "survival": "67% (inactive)"}, {"compound": "COc1ccc(C2=C(Nc3ccc(Br)c(C)c3)c3ccccc3C2=O)cc1", "survival": "0% (active)"}, {"compound": "Cc1cc2c(cc1NC(=O)c1ccccc1Cl)n(C)c(=O)c(=O)n2C", "survival": "79% (inactive)"}, {"compound": "COc1cc(C(CC(=O)Nc2ccc(Br)cn2)N2Cc3ccccc3C2=O)cc(OC)c1OC", "note": "(stereo not given)", "survival": "78% (inactive)"}, {"compound": "COc1cccc(CNC(=O)C2CCCN(S(=O)(=O)c3cn(C)cn3)C2)c1", "note": "(stereo not given)", "survival": "75% (inactive)"}, {"compound": "Cc1cccc(-c2nc(CN3CCCC(C(=O)N4CCN(c5cc(Cl)ccc5C)CC4)C3)c(C)o2)c1", "note": "(stereo not given)", "survival": "68% (inactive)"}, {"compound": "COc1ccc(-c2noc(CN3CCN(c4cccc(Cl)c4)CC3)n2)cc1", "survival": "13% (active)"}, {"compound": "Cn1nnnc1SCCCNCc1cccc(OCc2ccc(Cl)cc2)c1", "survival": "-3% (active)"}, {"compound": "Cc1ccc(-c2nn(-c3ccc(F)cc3)c3c2cnc2cc(F)c(F)cc23)cc1", "survival": "82% (inactive)"}, {"compound": "O=C(O)c1cccnc1N1CCOCC1", "survival": "84% (inactive)"}, {"compound": "O=C(c1ccc(CSc2nc3ccncc3n2Cc2ccccc2)cc1)N1CCCCCC1", "survival": "70% (inactive)"}, {"compound": "COc1ccc(/C=C2\\SC(=S)N(CCC(=O)NCCO)C2=O)cc1", "survival": "104% (inactive)"}, {"compound": "Cc1oc(-c2cccc(Br)c2)nc1CSc1nc2ncccc2[nH]1", "survival": "78% (inactive)"}]}]}
